# Reference: PubChem BioAssay AID485297 (National Center for Advancing Translational Sciences (NCATS), 2010)
# About 9,100 (2.8%) of roughly 320,000 compounds were called active. Entries that show only a call come without a potency. Another 3% or so got no clear call; they are omitted. Only a selection was taken, and actives are over-represented in it overall. A number with no mark means an inactive call. Calls follow the shape of the dose curve; as a rule, active = well fitted activation curve with a large enough effect; inconclusive = small, poorly fitted or top-dose-only effect; inactive = no such curve, though single readings can be large or run the other way.
# Experiment: qHTS Assay for Rab9 Promoter Activators; also: nearly all actives have a fitted effect of over 60% in size
# Conditions: Huh7 Rab9 promoter-luciferase reporter, luminescence, 24 h; series mostly up to 9.22 µM
# How it was run: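 Quantitative HTS format; Huh7 Rab9-luciferase reporter cells (1500/well) receive compound 2 h post-plating, incubate 24 h at 37 °C, then get luciferase reagent for 10 min before luminescence reading.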
# Potency is read from the fitted curve at half-maximal effect.
SMILES,Potency,"activation, negative = inhibition"
CCOc1ccccc1/C=N/Nc1nc2ccccc2o1,inactive,
Cc1ccc(-c2nc(C#N)c(NCCCn3ccnc3)o2)cc1,3980 nM (active),
CCCCCN1CC(O)=C(c2nc(-c3ccc(Cl)cc3)cs2)C1=N,inactive,
Cn1sc(NC(=O)c2ccccc2)nc1=O,inactive,
O=C(N[C@@H](Cc1c[nH]c2ccccc12)C(=O)O)OCC1c2ccccc2-c2ccccc21,inactive,
O=C(NNc1ccccn1)c1ccc(Cl)nc1,inactive,
CC1CCCC(C)N1C(=O)COC(=O)COc1ccccc1C#N (configuration not stated),inactive,
CC(=O)c1cccc(NC(=O)C2COc3ccccc3O2)c1 (configuration not stated),inactive,
CN(C)c1nc(=Nc2cccc(Cl)c2)ss1,inactive,
COc1ccccc1-n1c(-c2cc(-c3ccco3)[nH]n2)n[nH]c1=S,inactive,
CCn1cnc2scc(-c3ccc(C)c(C)c3)c2c1=O,inactive,
COc1ccc(CNC(=O)COC(=O)c2ccc(C)c(S(=O)(=O)N3CCOCC3)c2)cc1OC,inactive,
CC1=NN(C(N)=S)C(=O)C1N=Nc1cc(Cl)ccc1Cl (configuration not stated),inactive,
COC(=O)Cc1[nH]n(-c2nc3ccccc3s2)c(=O)c1C(C)=Nc1ccc(OC)cc1,inactive,
COc1ccc([C@H]2CC(=O)C=C(c3ccc(CO)cc3)C2)cc1,inactive,
Cn1c(N)c(C(=O)COC(=O)/C=C/c2cccc(C(F)(F)F)c2)c(=O)n(C)c1=O,inactive,
CCN1/C(=C/C(=S)Nc2ccccc2)Sc2ccccc21,2820 nM (active),
O=S(=O)(c1cccc(S(=O)(=O)N2CCC(n3nnc4ccccc43)CC2)c1)N1CCCCC1,inactive,
CCc1ccc(NC(=O)N2CCc3ccccc3C2)cc1,2240 nM (active),
Cc1cnc(NC(=O)CSc2c(Cl)cccc2Cl)s1,inactive,
Cc1ccc(COC(=O)CN2C(=O)NC3(CCCC3)C2=O)cc1,inactive,
COc1ccc(-c2cn3ccc(C)cc3n2)cc1,112 nM (active),
c1csc(-c2nc(-c3ccncc3)no2)c1,2510 nM (active),
COc1ccccc1-c1cc(C(=O)N2CCCCC2)no1,3550 nM (active),
O=C(Nc1cccc(Cl)c1)Nc1nnc(-c2ccccc2)o1,inactive,
COc1ccc(C(=O)NCCNc2ccc([N+](=O)[O-])cn2)cc1,inactive,

SMILES,Potency,"activation, negative = inhibition"
c1ccc2[nH]c(-c3nc4ccccc4[nH]3)nc2c1,631 nM (active),
COc1cccc(C(=O)Nc2cc3c(cc2Br)OCCCO3)c1,2820 nM (active),
COc1cccc(-c2nc3cc(C)ccc3o2)c1,3980 nM (active),
COc1ccc(/C=N/Nc2nc3ccccc3c(=O)[nH]2)cc1,1580 nM (active),
O=C(Nc1ccc(Cl)cc1)c1cccc(OC(=S)N2CCOCC2)c1,inactive,
O=C(NCc1ccncc1)c1cccc(NS(=O)(=O)c2ccc(F)c(F)c2)c1,inactive,
CC(OC(=O)c1cc2ccccc2o1)C(=O)Nc1ccc(N2CCOCC2)cc1 (configuration not stated),inactive,
O=C(Nc1ccc(NC(=O)c2cccs2)cc1)c1ccc2ccccc2c1,inactive,
CCOc1ccc(NC(=O)CN(C)C(=O)Cn2c(=O)cnc3ccccc32)cc1OCC,inactive,
COc1ccc(C[C@H](C(=O)O)N2C(=O)c3ccc(C(=O)O)cc3C2=O)cc1,inactive,
Cc1ccc(-n2nc(C)c(C(=O)O)c2-n2cccc2)cc1,inactive,
COc1ccccc1/C=C/C(=O)OCC(=O)NC1CCCCCC1,inactive,
CC(C)C(NC(=O)c1c(F)cccc1F)C(=O)NCc1ccncc1 (configuration not stated),inactive,
COC(=O)CSc1nnc(-c2cccnc2)o1,inactive,
CCC1CCC2(CC1)NC(=O)N(CC(=O)Nc1ccc(OC)cc1)C2=O (configuration not stated),inactive,
CNS(=O)(=O)c1cccc(C(=O)OCCCC(=O)c2ccccc2)c1,inactive,
COc1ccc2nc(NC(=O)c3ccc(Br)s3)sc2c1,2240 nM (active),
CC(=O)Nc1ccc(S(=O)(=O)Nc2nc(-c3ccc(C(C)(C)C)cc3)cs2)cc1,inactive,
Cc1cc(C(=O)OCC(=O)Nc2ccccc2Cl)c(C)o1,inactive,
O=C(CSc1nc2ccccc2c(=O)n1CCCO)NC1CC1,inactive,
Cc1ccccc1-c1nc(C#N)c(NCc2ccco2)o1,inactive,
CN(C(=O)CSc1nnc(-c2ccc(C(C)(C)C)cc2)n1C)C1CCS(=O)(=O)C1 (configuration not stated),inactive,
Cc1ccccc1Nc1nc(-c2cccnc2)cs1,2000 nM (active),
O=C1OC2(CCCCC2)CC2=C1C1O[C@](c3ccsc3)(Cc3ccccc31)O2,,1.46% [at 1.84 µM]
O=C(NC1CC1)c1ccc2c(c1)NC(=O)c1ccccc1S2,inactive,
c1ccc2cc(CCCc3cc4ccccc4cn3)ncc2c1,inactive,
